Screening results from PubChem BioAssay.
Rows were chosen to be rich in hits. Some 1.8% of all compounds tested hit in one or more screens of this group.
LANA-H2B inh – blockers of LANA interaction with H2A/H2B – biochemical, FP readout, HTS, primary screen; cell-free LANA-H2A/H2B peptide, fluorescence polarization; inhibition, % (test concentration not listed); hit rate 0.6% among 320,000; AID 2629, 2010; in the data active means inhibition mostly above about 10%, no sharp cut-off; inactive means mostly below about 6.7%
HDAC3 inh – HDAC3 deacetylase inhibitors, primary screen, biochemical, fluorescence, cell-free homogeneous. Histone deacetylase 3 (Homo sapiens), O15379. recombinant HDAC3, fluorogenic peptide/trypsin coupled. inhibition, % at 8.3 µM. hit rate 0.15% among 320,000. AID 2718, 2010; in the data active means inhibition above about 26%, passing the limit was not always enough
GRK2 aptamer HTS – compounds blocking aptamer binding on GRK2 – biochemical, human GRK2, bead flow cytometry, HTS, primary screen. Beta-adrenergic receptor kinase 1 (Homo sapiens), P25098. FAM-aptamer displacement from GRK2. inhibition of aptamer binding, % at 10 µM. hit rate 0.59% among 330,000;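 active means inhibition of aptamer binding above 40%, roughly 3 SD of noise, on plates passing a quality check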;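 further: median bead fluorescence of bound FAM aptamer so fluorescent compounds give negative values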
Pemphigus Ab inh – inhibitors of pemphigus antibody binding to DSG3, primary screen, biochemical, bead-based, flow cytometry, scFv-GFP; Desmoglein-3 (Homo sapiens), P32926; DSG3-coupled beads, scFv-anti-DSG3-GFP binding; stronger effect = lower value; binding (percent of control), % at 10 µM; hit rate 0.48% among 310,000; AID 588358, 2011;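 active means binding more than 3 SD below its plate's average and above zero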
PKD1 inh – inhibitors of human PKD1 kinase, biochemical, fluorescence polarization; Serine/threonine-protein kinase D1 (Homo sapiens), Q15139; PKD1 kinase fluorescence polarization assay; inhibition, % (test concentration not listed); hit rate 0.056% among 200,000; AID 797, 2007
Target sequence (Q15139 whole entry, looked up): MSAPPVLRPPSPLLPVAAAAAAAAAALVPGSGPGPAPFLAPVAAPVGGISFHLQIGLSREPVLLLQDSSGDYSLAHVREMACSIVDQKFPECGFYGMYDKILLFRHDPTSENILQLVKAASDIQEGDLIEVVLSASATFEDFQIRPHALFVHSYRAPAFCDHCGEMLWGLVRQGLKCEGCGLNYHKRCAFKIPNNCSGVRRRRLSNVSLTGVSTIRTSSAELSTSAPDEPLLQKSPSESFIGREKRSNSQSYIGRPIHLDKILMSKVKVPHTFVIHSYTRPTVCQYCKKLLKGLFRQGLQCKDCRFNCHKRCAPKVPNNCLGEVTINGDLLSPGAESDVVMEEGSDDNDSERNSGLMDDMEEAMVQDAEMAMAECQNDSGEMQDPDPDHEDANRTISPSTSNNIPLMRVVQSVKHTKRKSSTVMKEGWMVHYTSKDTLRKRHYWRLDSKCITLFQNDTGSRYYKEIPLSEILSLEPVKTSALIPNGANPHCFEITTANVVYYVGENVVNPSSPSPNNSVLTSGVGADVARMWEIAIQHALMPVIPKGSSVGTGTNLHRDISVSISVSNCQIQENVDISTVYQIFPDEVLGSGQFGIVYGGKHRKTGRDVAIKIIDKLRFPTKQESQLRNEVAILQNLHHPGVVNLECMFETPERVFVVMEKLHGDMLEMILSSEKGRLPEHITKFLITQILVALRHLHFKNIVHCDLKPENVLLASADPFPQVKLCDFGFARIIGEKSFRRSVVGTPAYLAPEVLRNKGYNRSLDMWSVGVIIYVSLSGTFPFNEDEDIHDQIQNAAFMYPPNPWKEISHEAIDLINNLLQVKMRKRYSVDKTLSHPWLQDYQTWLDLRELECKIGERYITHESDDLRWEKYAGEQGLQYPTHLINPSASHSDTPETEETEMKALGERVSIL
VLA-4 inh – inhibition in human VLA-4 binding assay, primary screen, VLA-4 allosteric modulator project, MLPCN library, flow cytometry, VLA-4 expressing cells. ligand binding flow cytometry. inhibition, % (about 7 µM as worked out from the volumes in the protocol). hit rate 0.2% among 330,000
GRK2 CP1 – GRK2 aptamer-displacing inhibitors, retest, confirmation, biochemical, cherry pick 1, bead flow cytometry. shares compounds with GRK2 aptamer HTS. AID 504451, 2011. aptamer displacement, % at 10 µM. bead-bound GRK2, FAM-aptamer displacement. hit rate 4% among 2,000;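 active means aptamer displacement above 40%, near three times the noise of non-fluorescent compounds, on plates passing quality checks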;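 further: negative values mostly reflect intrinsic compound fluorescence rather than true enhancement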
Aptamer quench – counter-screen for GRK2 aptamer inhibitors: fluorescent aptamer quenchers | 110 tested, under 10 active | AID 504521 | Fluorescent RNA aptamer beads, quenching, flow cytometry; stronger effect = higher value | shares compounds with GRK2 aptamer HTS | fluorescence change (kMESF span), kMESF (test concentration not listed);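 active means compounds whose bead fluorescence drops by more than 37 kMESF across the dose range, marking them as dye quenchers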
FAM quench CP1 – aptamer fluorescence quenching in GRK2 counter-screen. shares compounds with GRK2 aptamer HTS. Carboxyfluorescein RNA aptamer on beads, flow cytometry quenching; stronger effect = lower value. fluorescence response (% of DMSO), % at 10 µM. 2,000 tested, under 10 active. AID 504580;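 active means compounds that quench the bead-bound fluorescent RNA probe, cutting fluorescence to under half of the solvent control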;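 further: counterscreen run without GRK2 so only probe quenching by compound is measured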
GRK2 CP2 – GRK2 aptamer-displacing inhibitors, hit retest, confirmation, biochemical, cherry pick 2, bead flow cytometry; shares compounds with GRK2 aptamer HTS; bead-bound GRK2, FAM-aptamer displacement; inhibition of aptamer binding, % at 10 µM; 360 tested, under 10 active; AID 504782, 2011;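 active means inhibition of aptamer binding above 40%, about triple the noise seen with nonglowing compounds, on plates passing quality control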;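 further: negative values mostly come from compounds that fluoresce themselves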
FAM quench SP – aptamer fluorescence quenching in GRK2 counter-screen. shares compounds with GRK2 aptamer HTS. carboxyfluorescein RNA aptamer beads, flow cytometry quenching; stronger effect = lower value. fluorescence response vs DMSO, % at 10 µM. 360 tested, under 10 active;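 active means response vs DMSO under 50%, meaning signal dropped by over half, treated as fluorescence quencher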;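 further: labelled aptamer on streptavidin beads without GRK2 as a quench counter-screen; 100% = bead fluorescence of DMSO wells and lower means quenching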
FAM quench DR – quenchers of FAM-labeled RNA aptamer fluorescence, dose response, artefact control for GRK2 aptamer binding project, biochemical, powder set 1, flow cytometry | shares compounds with GRK2 aptamer HTS | Bead-bound FAM RNA aptamer fluorescence quenching; stronger effect = lower value | fluorescence ratio to DMSO, % at 11.1 µM | 35 tested, under 10 active | AID 588496, 2011;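 active means compounds that dim the fluorescent label, raw bead signal shifting by over 33 units between lowest and highest dose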
* = called active by the depositor; · = no result shown. Unless noted, no stated cut-off is given here; in the data, active means inhibition above about 50%; inactive means the rest.

SMILES	LANA-H2B inh	HDAC3 inh	GRK2 aptamer HTS	Pemphigus Ab inh	PKD1 inh	VLA-4 inh	GRK2 CP1	FAM quench CP1	others
CC1=CCC(C(=O)O)(C(=O)N/N=C/c2cccs2)C(c2ccc(F)cc2)C1 (stereo unspecified)	1.2	1.9	0.0	99.5	-1.4	4.5	·	·
CCCOc1ccc(OC(=O)Cc2ccc(OC)c(S(=O)(=O)N3CCOCC3)c2)cc1	0.2	-2.5	100.0*	104.7	·	5.5	-7.5	99.6
CC(NS(=O)(=O)c1ccccc1)C1CC2CCC1C2 (stereo unspecified)	-1.7	3.1	3.0	107.8	·	28.8	·	·
COc1cc(OC)cc(C(=O)Nc2ncn[nH]2)c1	2.1	6.5	77.0*	101.3	·	-7.7	-5.3	100.8
CC(C)OC(=O)CNc1n[nH]c(=S)[nH]c1=O	·	·	·	100.5	0.4	·	·	·
O=C(COc1cc(Cl)c(Cl)cc1Cl)N1CCN(c2ccccn2)CC1	-4.0	-3.9	95.0*	·	0.8	11.7	-2.4	94.8
Cc1ccc(S(=O)(=O)CCC(=O)NCCc2ccc(Cl)cc2)cc1	4.5	-0.4	0.0	95.3	·	2.6	·	·
Cc1ccc(S(=O)(=O)N2[C@@H](c3ccc(C#N)cc3)C(C(=O)O)=C[C@H]2C(C)(C)C)cc1	-7.0	4.0	0.0	107.0	·	21.4	·	·
O=C(NCc1ccco1)c1ccc(OC2CCN(Cc3ccccn3)CC2)cc1	·	·	·	105.5	·	·	·	·
NS(=O)(=O)c1ccc(NC(=O)CSC2=NC(=O)C(c3ccccc3)C(=O)N2)cc1 (stereo unspecified)	3.6	0.1	100.0*	·	-10.2	-3.5	-0.9	100.6
COc1ccc(CCNC(=O)CSc2ccc3nnc(CCNC(=O)c4ccc(C)cc4)n3n2)cc1OC	1.7	0.9	61.0*	99.0	·	3.6	·	·	GRK2 CP2=-10.4;FAM quench SP=99.0
COCCn1c(=O)[nH]c2cc(C(=O)Nc3ccc(OC)c(Cl)c3)ccc2c1=O	-1.4	-5.0	57.0*	98.8	·	-13.6	-1.4	102.3
COc1cc(NC(=O)c2c(F)c(F)c(OC)c(F)c2F)ccc1NC(=O)c1cccs1	7.0	4.8	0.0	112.0	·	6.9	·	·
CCOC(=O)c1cc2c(C)n(-c3ccc(N(C)C)cc3)c(C)c2cc(C(=O)OCC)c1=O	-0.4	8.1	69.0*	76.9	3.6	29.9	-0.5	103.2
COc1ccc(S(=O)(=O)N2CCN(C(=O)[C@@H]3CCCN3C(=O)c3cccs3)CC2)cc1	·	·	·	98.1	·	·	·	·
COc1ccc(CCN2CCCn3c2nc2c3c(=O)n(CC(C)C)c(=O)n2C)cc1OC	-3.1	6.6	54.0*	87.5	·	-0.1	0.1	105.0
Cc1sc2ncnc(NCCN3CCOCC3)c2c1C	-3.5	-1.3	0.0	97.5	-1.8	-10.8	·	·
CC(C)Nc1nc(NC(C)C)nc(NS(=O)(=O)c2ccc(N)cc2)n1	-0.2	-1.6	2.0	96.2	-5.1	8.8	·	·
COc1ccc(S(=O)(=O)N2CCN(Cc3ccc(Cl)cc3)CC2)cc1	4.9	3.2	65.0*	100.0	-1.9	16.5	-0.4	101.6
Cn1c(SCc2ccccc2Cl)nc2c1c(=O)[nH]c(=O)n2C	-1.3	1.0	71.0*	116.4	·	14.4	-2.1	95.3
O=C(NC1CCN(C(=O)Nc2ccc(F)cc2)CC1)c1ccc(F)cc1	0.3	2.9	0.0	·	·	7.6	·	·
O=C(Nc1ccc(F)cc1)Nc1ccc(S(=O)(=O)N2CCCC2)cc1	0.1	7.6	5.0	107.5	·	24.9	·	·
Cc1ccc(NC(=O)CCCOc2ccccc2)cc1S(=O)(=O)N1CCOCC1	20.0*	0.4	75.0*	99.0	·	10.9	2.1	99.4
COc1cc2oc3ccc(C#Cc4ccc(N)cc4)cc3c(=O)c2cc1OC	-0.1	0.3	2.0	107.2	·	-20.9	·	·
Nc1[nH]ncc1N=Nc1ccc(Cl)cc1	-0.2	9.8	0.0	97.9	-4.6	2.6	·	·
SMILES	LANA-H2B inh	HDAC3 inh	GRK2 aptamer HTS	Pemphigus Ab inh	PKD1 inh	VLA-4 inh	GRK2 CP1	FAM quench CP1	others
O=C(NC1CCCCC1)C(c1ccc2ncccc2c1)N(Cc1ccc(F)cc1)C(=O)c1ccc2c(c1)OCCO2 (stereo unspecified)	-10.5	1.2	48.0*	96.7	3.6	15.8	1.6	99.9
CCOc1cc(N2CCOCC2)c(OCC)cc1NC(=O)c1cc(S(=O)(=O)N2CCOCC2)ccc1C	2.1	4.2	8.0	104.4	·	6.0	-0.4	97.1
Cc1ccc(C(=O)N2CCCC(CCC(=O)N3CCN(c4ccccn4)CC3)C2)cc1C (stereo unspecified)	4.0	-3.9	3.0	·	·	12.7	·	·
CCCCC[C@@H]1C=C(C(=O)O)[C@H](c2ccc(C)cc2)N1S(=O)(=O)c1ccc(C)cc1	·	·	2.0	104.3	·	-8.9	·	·
CCCc1cc(C(=O)OCC(=O)NCCc2ccccc2)sc1C	·	·	·	96.4	·	·	·	·
CC(=O)C1=C(C)NC(=O)NC1c1ccc(Cl)cc1 (stereo unspecified)	8.2	4.6	0.0	80.5	-1.2	8.4	·	·
CCCOc1ccc(OCCOCCN2CCc3ccccc3C2)cc1	-1.4	4.3	4.0	98.3	-0.8	13.9	·	·
CC(=O)COc1coc(CN2CCN(c3ccc(F)cc3)CC2)cc1=O	2.1	-9.1	99.0*	101.9	·	21.2	18.7	95.7
O=[N+]([O-])c1ccc(N2CCN(c3cccc(Cl)c3)CC2)nc1	1.4	4.0	11.0	101.0	·	-4.0	5.4	115.5
CCOc1ccc(CNC(=S)N/N=C\c2ccc([N+](=O)[O-])cc2)cc1	-0.1	-2.4	64.0*	78.0	-0.7	-10.1	0.2	101.9
O=C(c1ccc(Cl)c(S(=O)(=O)NCc2ccccc2)c1)N1CCN(c2ccccn2)CC1	-3.3	-5.7	2.0	104.2	-6.5	-6.1	-1.8	102.6
COc1ccccc1-c1ccc(Nc2cccc(C(C)=O)c2)nn1	-12.2	-6.8	2.0	101.4	5.1	26.9	-7.8	103.3
